# Reference: the supplement of paper PMC3342239
# Where a name gives a salt, the structure may show the parent alone.
# Test system: Saccharomyces cerevisiae
# Assay: fraction of cells in G1 phase (DNA content, flow cytometry); higher = more cells with unreplicated DNA (G1 delay)
# Conditions: temperature: 30 C, YPD
# Outline: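 Overnight cultures of sensitized JTY2953 were diluted 1∶200 into drug at a final 20 µg/ml and fixed after 6–7 h, and further runs treated dividing JTY2953 or BY4741, fixing them 6 h and 4.33 h later respectively. All growth used YPD at 30°C with S. cerevisiae and library drugs. After ethanol fixation and SYTOX Green staining, flow cytometry recorded 10,000 events. The G1 fraction equals the Dean-Jett-Fox G1 peak area over the G1 plus G2/M areas.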
# [1] = BY4741 PDR5+ SNQ2+, drug added to: actively dividing cells, 4.33 h
# [2] = JTY2953 pdr5 snq2 (sensitized), drug added to: actively dividing cells, 6 h
# [3] = JTY2953 pdr5 snq2 (sensitized), drug added to: cultures diluted from stationary phase, 6-7 h
SMILES,fraction of cells in G1 phase [1],fraction of cells in G1 phase [2],fraction of cells in G1 phase [3]
C=C1/C(=C\C=C2/CCC[C@]3(C)[C@@H]([C@H](C)CCCC(C)C)CC[C@@H]23)C[C@@H](O)C[C@@H]1O [Alfacalcidol] (49.9188 µM),0.469,0.651,0.606
COC1=C(OC)C(=O)C(CCCCCCCCCCO)=C(C)C1=O [Idebenone] (59.0933 µM),–,0.472,0.693
OCCN1CCN(CCCN2c3ccccc3Sc3ccc(C(F)(F)F)cc32)CC1 [Fluphenazine 2HCl] (45.711 µM),–,0.327,0.862
C[C@H](CS)C(=O)N1CCC[C@H]1C(=O)O [Captopril] (92.0434 µM),–,0.436,0.633
Cc1ccc(-c2cc(C(F)(F)F)nn2-c2ccc(S(N)(=O)=O)cc2)cc1 [Celecoxib] (52.4412 µM),–,0.299,0.863
CC[C@H](c1ccc(O)cc1)[C@@H](CC)c1ccc(O)cc1 [Hexestrol] (73.9714 µM),–,0.481,0.895
Fc1ccc([C@@H]2CCNC[C@H]2COc2ccc3c(c2)OCO3)cc1 [Paroxetine HCl] (60.7211 µM),0.468,–,0.387
CCCCc1oc2ccccc2c1C(=O)c1cc(I)c(OCCN(CC)CC)c(I)c1 [Amiodarone] (30.9922 µM),–,0.388,0.868
CCOC(=O)C1=C(C)NC(C)=C(C(=O)OC)C1c1cccc(Cl)c1Cl (stereo not drawn) [Felodipine] (52.0478 µM),–,0.609,0.683
CCOC(=O)C1=C(COCCN)NC(C)=C(C(=O)OC)C1c1ccccc1Cl (stereo not drawn) [Amlodipine] (48.9134 µM),0.481,0.673,0.768
CCC(C)(C)C(=O)O[C@H]1C[C@@H](C)C=C2C=C[C@H](C)[C@H](CC[C@@H]3C[C@@H](O)CC(=O)O3)[C@H]21 [Simvastatin] (47.7808 µM),–,0.354,0.879
CNCCC(Oc1ccc(C(F)(F)F)cc1)c1ccccc1 (stereo not drawn) [Fluoxetine HCl] (64.655 µM),0.43,–,0.17
CN(C)CCCN1c2ccccc2Sc2ccc(Cl)cc21 [Chlorpromazine HCl] (62.7212 µM),0.373,–,0.278
COC(=O)C1=C(C)NC(C)=C(C(=O)OCCCN2CCC(c3ccccc3)(c3ccccc3)CC2)[C@H]1c1cccc([N+](=O)[O-])c1 [Niguldipine HCl] (30.9502 µM),–,0.389,0.684
CC/C(=C(/CC)c1ccc(O)cc1)c1ccc(O)cc1 [Diethylstilbestrol] (74.5271 µM),–,0.42,0.838
COc1c(N2C[C@@H]3CCCN[C@@H]3C2)c(F)cc2c(=O)c(C(=O)O)cn(C3CC3)c12 [Moxifloxacin HCl] (45.6725 µM),0.402,–,0.212
CCOC(=O)N1CCC(=C2c3ccc(Cl)cc3CCc3cccnc32)CC1 [Loratadine] (52.2338 µM),–,0.448,0.778

SMILES,fraction of cells in G1 phase [1],fraction of cells in G1 phase [2],fraction of cells in G1 phase [3]
CSc1ccc2c(c1)N(CCC1CCCCN1C)c1ccccc1S2 (stereo not drawn) [Thioridazine HCl] (53.969 µM),–,0.469,0.729
CCc1nn(CCCN2CCN(c3cccc(Cl)c3)CC2)c(=O)n1CCOc1ccccc1 [Nefazodone] (42.5515 µM),0.422,0.688,0.721
CN(C)CCOc1ccc(/C(=C(/CCCl)c2ccccc2)c2ccccc2)cc1 [Toremifene] (49.2645 µM),–,0.524,0.901
CC(C)C(=O)c1c(C(C)C)nn2ccccc12 [Ibudilast] (86.8386 µM),0.462,0.698,0.604
CC(C)(C)c1ccc(C(O)CCCN2CCC(C(O)(c3ccccc3)c3ccccc3)CC2)cc1 (stereo not drawn) [Terfenadine] (42.4008 µM),–,0.324,0.776
CC(=O)OCC1OC([S-])C(OC(C)=O)C(OC(C)=O)C1OC(C)=O.CC[PH+](CC)CC.[Au+] (stereo not drawn) [Auranofin] (29.4771 µM),0.52,0.959,0.709
COc1ccc(-c2cc(=S)ss2)cc1 [Anethole-trithione (anetholtrithion)] (83.2062 µM),–,0.486,0.735
NC1CCN(c2c(F)cc3c(=O)c(C(=O)O)cn(C4CC4)c3c2Cl)C1 (stereo not drawn) [Clinafloxacin HCl] (54.6755 µM),0.359,–,0.254
COc1cccc2c1C(=O)c1c(O)c3c(c(O)c1C2=O)C[C@@](O)(C(=O)CO)C[C@@H]3O[C@H]1C[C@H](N)[C@H](O)[C@H](C)O1 [Doxorubicin HCl] (34.4828 µM),–,0.618,0.64
CCCCCCCCCCCCCCCCOP(=O)([O-])OCC[N+](C)(C)C [Miltefosine] (49.0703 µM),–,0.596,0.858
Fc1ccc(C(c2ccc(F)cc2)N2CCN(C/C=C/c3ccccc3)CC2)cc1 [Flunarizine-2HCl] (41.8936 µM),0.442,0.761,0.605
C[C@]12CCC(=O)C=C1C=C[C@@H]1[C@@H]2CC[C@@]2(C)[C@H]1CC[C@@]21CCC(=O)O1 [Canrenone] (58.7429 µM),0.453,0.649,0.612
CC(C)COCC(CN(Cc1ccccc1)c1ccccc1)N1CCCC1 (stereo not drawn) [Bepridil] (48.4262 µM),0.391,0.637,0.601
O=C(CCCN1CCC(O)(c2ccc(Cl)cc2)CC1)c1ccc(F)cc1 [Haloperidol HCl] (53.2093 µM),0.462,0.762,0.617
CC(=O)N1CCN(c2ccc(OCC3COC(Cn4ccnc4)(c4ccc(Cl)cc4Cl)O3)cc2)CC1 (stereo not drawn) [Ketoconazole] (37.6334 µM),0.507,0.84,0.747
Clc1ccc(COC(Cn2ccnc2)c2ccc(Cl)cc2Cl)c(Cl)c1 (stereo not drawn) [Miconazole] (48.0611 µM),–,0.467,0.869
C#C[C@]1(O)CC[C@H]2[C@@H]3CCC4=Cc5oncc5C[C@]4(C)[C@H]3CC[C@@]21C [Danazol] (59.2652 µM),–,0.457,0.88
